Screening results deposited in PubChem BioAssay by several laboratories.
NALP1 inh: inhibitors of NALP1 inflammasome in yeast; S. cerevisiae NALP1/ASC/caspase-1 growth, X-gal OD620, 72 h; inhibition, % at 10 µM; 280,000 compounds, 0.61% hits; AID 2071; in the data active means inhibition mostly above about 24%, no sharp cut-off; inactive means mostly below about 32%
UBC13 inh: human UBC13 polyubiquitination inhibition. 330,000 compounds, 0.47% hits. P61088. inhibition, % at 20 µM. UBC13 polyubiquitin chain formation, TR-FRET; in the data active means inhibition above about 45%, passing the limit was not always enough
Target sequence (P61088 whole entry, looked up): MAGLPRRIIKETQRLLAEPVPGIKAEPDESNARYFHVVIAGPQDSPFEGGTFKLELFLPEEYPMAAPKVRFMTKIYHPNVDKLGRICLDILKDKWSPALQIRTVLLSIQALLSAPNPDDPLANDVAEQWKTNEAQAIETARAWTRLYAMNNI
CR mimetic SO: caloric restriction mimetics inhibiting age-related superoxide in yeast. S. cerevisiae aged cells, superoxide DHE fluorescence; hits give low values. superoxide response (% of plate mean), % at 10 µM. 330,000 compounds, 0.18% hits;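 active means superoxide response under a set limit, about three screen SD below normal, cut at about 65% in these data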;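 further: yeast aged for seven days with compound at 30 °C before DHE staining; 100% = average MFI of all compound-treated wells on the plate with controls excluded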
NR3A LBD binder: modulators (binders) of human NR3A ligand-binding domain; NR3A LBD differential scanning fluorimetry, Tm shift; 0% = protein alone, 100% = glycine-bound protein; Tm shift relative to glycine control, % at 25 µM; 340,000 compounds, 2.5% hits; AID 1259313;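 active means melting temperature shift of at least 10% of the positive control shift, at one fixed dose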
dFosB act: activators of mouse delta FosB homodimer; P13346; purified delta FosB, TAMRA-CDK5 oligo fluorescence polarization; percent of positive-control signal above neutral wells; activation, % at 25 µM; 340,000 compounds, 0.99% hits; AID 493131;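 active means mean activation above about 17%, with every replicate also reaching it, limit read from the data, passing the limit was not always enough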
Target sequence (P13346 whole entry, looked up): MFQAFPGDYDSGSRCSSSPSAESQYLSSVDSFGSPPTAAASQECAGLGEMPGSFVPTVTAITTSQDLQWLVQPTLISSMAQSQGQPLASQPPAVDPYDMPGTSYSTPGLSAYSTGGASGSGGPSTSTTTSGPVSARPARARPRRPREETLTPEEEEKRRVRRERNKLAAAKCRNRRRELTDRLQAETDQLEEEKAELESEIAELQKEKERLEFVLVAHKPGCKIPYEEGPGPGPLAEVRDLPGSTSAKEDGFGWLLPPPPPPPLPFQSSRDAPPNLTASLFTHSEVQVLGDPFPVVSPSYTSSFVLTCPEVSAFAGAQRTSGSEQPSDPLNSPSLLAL
An asterisk follows results filed as active; ? = inconclusive; . = no result given. This is a sample that favours compounds with a hit; in the whole collection about 4.3% have one here.

SMILES	NALP1 inh	UBC13 inh	CR mimetic SO	NR3A LBD binder	dFosB act
C(=Cc1c[nH]c2ccccc12)c1ccc2ccccc2n1	.	.	.	22*	8
CCOC(=O)C(/C(C)=N/NC(=O)C1CC1c1ccccc1)C(C)C (stereo unspecified)	8	2	97	16*	-4
COc1ccc(CC(=O)OCC(=O)Nc2ncc(Cl)c(C)c2Cl)cc1	.	-6	.	-1	-7
CCOC(=O)CN1C(=O)/C(=C2\SC(=S)N(NC(=O)c3cccnc3)C2=O)c2ccccc21	6	-42	103	0	1
COC(=O)c1cncn1Cc1ccccc1	.	.	.	1	2
COC(=O)[C@@]1(Cc2ccc(OC)cc2)[C@@H]2C(=CC(=O)[C@H]2CC(=O)C(=O)N(C)C)CN1C(=O)c1ccccc1	14	-4	99	1	.
CC(=O)c1ccc(NC(=S)NC(NC(=O)c2ccco2)C(Cl)(Cl)Cl)cc1 (stereo unspecified)	0	4	95	-7	-4
CCN(CC)c1ccc(/C=C2/SC(=O)N(C(C)C)C2=O)o1	58*	.	.	2	2
Cc1cccc(C2=NN(c3ccccc3)[C@@H](C(=O)N3CCOC3=O)[C@@H]2c2ccc(Cl)cc2)c1	.	.	99	11*	-7
COc1cccc(-n2c(SCC(=O)NCCC3=CCCCC3)nc3n[nH]c(C)c3c2=N)c1	14	10	93	-10	.
O=C(NCc1cccnc1)c1ccc(Br)s1	.	16	110	0	-9
COc1cc2sc(-c3ccccc3OC)c(-c3ccc(OCCN4CCOCC4)cc3)c2cc1OC	.	.	89	6	-5
O=C(NC1CC(=O)c2sccc21)c1ccc(Cl)cc1Cl (stereo unspecified)	-15	2	96	-1	1
Cc1ccc(C(=O)N/N=C/c2cc(C)n(-c3ccc(Br)cc3)c2C)cc1[N+](=O)[O-]	6	-8	104	14*	-4
COc1cccc(/C=C2\SC(=S)N(CCC(=O)NCCc3ccc(O)cc3)C2=O)c1	16	-15	148	16*	14
CC(Oc1ccc(Br)cc1)c1nc2c3ccccc3nc(=S)n2[nH]1 (stereo unspecified)	-4	32	96	-3	-7
O=C(Nc1ccc(-c2nc3cc(NC(=O)c4cccs4)ccc3o2)cc1)c1cccs1	12	-5	110	57*	1
Nc1cc2c(cc1[N+](=O)[O-])-c1ccccc1C2=NO	.	.	.	23*	?
CCSc1nsc(NC(=O)Nc2ccccc2F)n1	8	11	115	-2	4
CC(CNC(=S)Nc1cc(F)cc(F)c1)CSc1ccc(Cl)cc1 (stereo unspecified)	24	6	101	10*	-1
O=C(Nc1ccc(NC(=S)NC(=O)c2cccs2)cc1)c1ccco1	-16	-6	110	13*	-3
COc1ccc(C)cc1NC(=O)C1CCN(S(=O)(=O)c2cccs2)CC1	10	5	114	3	-4
CC(=O)c1ccc(S(=O)(=O)Nc2cccc(-c3ccc4nncn4n3)c2)cc1	4	1	91	-1	1
CCOc1ccc(/C=C/C(=O)Nc2ccc(C(N)=O)cc2)cc1OC	15	26	94	-6	9
O=C(Nc1ccccc1C(F)(F)F)c1cc(S(=O)(=O)N2CCC3(CC2)OCCO3)ccc1F	5	8	85	0	-9
SMILES	NALP1 inh	UBC13 inh	CR mimetic SO	NR3A LBD binder	dFosB act
CN1CCC(NC(=O)c2cc(-c3cccc(Br)c3)nc3ccccc23)CC1	26	4	92	1	-113
S=C(Nc1ccc(Cl)c(Cl)c1)NC1CCCCC1	32	6	105	23*	-5
Cc1c(C(=O)N/N=C/c2ccc(O)c(Br)c2)sc(N)c1C#N	20	.	86	14*	-6
CS(=O)(=O)Nc1ccc(C2=NN(C(=O)c3ccco3)C(c3ccccc3)C2)cc1 (stereo unspecified)	15	19	113	12*	-14
O=C(NC1CCCC1)C(c1ccc(F)cc1)N(Cc1ccc(F)cc1)C(=O)c1ccn[nH]1 (stereo unspecified)	6	0	94	17*	-6
COC(=O)c1ccc(-n2nnnc2SCC(=O)N2CCCCC2)cc1	-11	0	100	37*	-4
CCCOc1ccc(-c2c(C(=O)N/N=C/c3ccc(C)cc3)nnn2-c2nonc2N)cc1	20	-2	86	3	.
O=c1[nH]c(C2CCN(S(=O)(=O)c3cccc(C(F)(F)F)c3)CC2)nc2c1nnn2Cc1cccc(F)c1	-3	5	95	16*	-29
Cn1c(N)c(C(=O)COC(=O)c2cc(-c3ccccc3)nc3ccccc23)c(=O)n(Cc2ccccc2)c1=O	37	-9	95	-1	11
COc1cc(NC(=O)COC(=O)Cc2ccc(-c3ccccc3)cc2)cc(OC)c1	2	-8	89	36*	-1
Cc1cccc(N=[N+]([O-])c2cccc(C)n2)n1	.	.	99	1	-3
CC1CCN(CCOc2cccc(Br)c2)CC1	46	7	92	11*	4
Cc1cc(C)c(NC(=O)Cn2nnc(C(=O)NCCc3ccccc3)c2N)c(C)c1	32	-8	94	3	1
NC(=S)N/N=C\c1ccc(-c2cccc(Cl)c2Cl)o1	21	-2	138	27*	0
CCOC(=O)c1c(NC2OC(=O)c3c2ccc(OC)c3OC)sc(C(=O)OC(C)(C)C)c1C (stereo unspecified)	49	16	103	18*	-9
CC1(c2ccccc2)NC(=O)N(CC(=O)N2CCOCC2)C1=O (stereo unspecified)	36*	-1	91	0	1
O=C(COC(=O)c1cccc(O)c1)Nc1ccc(S(=O)(=O)N2CCOCC2)cc1	.	11	100	0	0
Cc1ccc(-n2c(=O)c3sccc3n(Cc3cc(=O)n4cc(Cl)ccc4n3)c2=O)cc1F	4	7	100	15*	-15
NC(=S)N/N=C/c1ccc(-c2ccc(Cl)c(Cl)c2)o1	-6	-10	119	4	-5
Clc1ccccc1CN1CCN(CCCc2ccccc2)CC1	22*	.	.	-1	-8
N#Cc1ccc(C(=O)Nc2cc(S(=O)(=O)Nc3ccc(Cl)cc3)ccc2N2CCCCC2)cc1	9	-10	85	22*	7
COc1ccc(CCNC(=O)CSc2nnc(Cn3c(=O)sc4ccccc43)n2C)cc1OC	-24	14	103	11*	-10
COc1cc(/C=C2\SC(=S)N(CC(=O)Nc3ccc(O)cc3)C2=O)cc(OC)c1OC	10	.	.	13*	18*
Nc1cc(-c2ccc(OC(F)(F)F)cc2)nn1-c1ccc(Cl)c(Cl)c1	8	-12	100	24*	.
Oc1nc(Nc2cccc(Cl)c2)sc1/C=C1\C=Nc2ccccc21	42	0	101	37*	10
O=C(Nc1c2c(nn1-c1ccccc1)CS(=O)C2)c1ccco1 (stereo unspecified)	4	-1	96	17*	2
O=C(c1ccccc1)N1CCN(C(=O)C2CC2)CC1	12	-9	104	-1	1
COc1ccc(-c2cccc(NC(=O)c3ccco3)c2)nn1	.	-2	94	43*	-8
